In PubChem BioAssay (NCI):
Compounds without any hit were thinned out: in the full panel of roughly 83,000, 20% have a hit.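 In brief: 96-well plates, 48 h treatment, single concentration, percent growth endpoint.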 A number with no mark means an inactive call. Calls of active or inactive are those of the source. How the source made its calls: active means growth percent below 10; inactive means the rest.

Tests used:
Test in all cases: NCI-60 one-dose screen, 48 h (100 = growth as untreated, 0 = no growth, -100 = all killed)
HCT-15 colon = conditions: 10 µM unless noted
HT29 colon = conditions: 10 µM unless noted
SNB-75 CNS = conditions: 10 µM unless noted
SNB-19 CNS = conditions: 10 µM unless noted
U251 CNS = conditions: 10 µM unless noted
PC-3 prostate = conditions: 10 µM unless noted
SK-MEL-5 melanoma = conditions: 10 µM unless noted
UACC-62 melanoma = conditions: 10 µM unless noted
LOX IMVI melanoma = conditions: 10 µM unless noted
SK-MEL-28 melanoma = conditions: 10 µM unless noted
SK-MEL-2 melanoma = conditions: 10 µM unless noted
EKVX NSCLC = conditions: 10 µM unless noted
SN12C renal = conditions: 10 µM unless noted
UO-31 renal = conditions: 10 µM unless noted
ACHN renal = conditions: 10 µM unless noted
CAKI-1 renal = conditions: 10 µM
A498 renal = conditions: 10 µM unless noted
CCRF-CEM leukemia = conditions: 10 µM unless noted
MOLT-4 leukemia = conditions: 10 µM unless noted

| SMILES | growth (HCT-15 colon) | growth (HT29 colon) | growth (SNB-75 CNS) | growth (SNB-19 CNS) | growth (U251 CNS) | growth (PC-3 prostate) | growth (SK-MEL-5 melanoma) | growth (UACC-62 melanoma) | growth (LOX IMVI melanoma) | growth (SK-MEL-28 melanoma) | growth (SK-MEL-2 melanoma) | growth (EKVX NSCLC) | growth (SN12C renal) | growth (UO-31 renal) | growth (ACHN renal) | growth (CAKI-1 renal) | growth (A498 renal) | growth (CCRF-CEM leukemia) | growth (MOLT-4 leukemia) |
| --- | --- | --- | --- | --- | --- | --- | --- | --- | --- | --- | --- | --- | --- | --- | --- | --- | --- | --- | --- |
| O=C(NCCNc1nccc(-c2c(-c3cccc(O)c3)nc3sccn23)n1)c1ccccc1O | 54.5% | 49.2% | 40.6% | 90.2% | 61.6% | 51.1% | 22.7% | 0.528% (active) | 33.5% | 41.4% | 13.9% | 66.8% | 48% | 34.6% | 46.1% | 24.3% | 104% | 18.9% | 46.2% |
| O=S(=O)(CCN1CCOCC1)Nc1cc(-c2ccc3ncnc(Nc4ccc(F)c(Cl)c4)c3c2)cnc1Cl | 16.2% | 14.6% | -20.7% (active) | 5.93% (active) | 13.5% | 13.4% | -5.68% (active) | -16.4% (active) | 4.23% (active) | 2.15% (active) | 2.26% (active) | 7.72% (active) | 18% | -8.69% (active) | 9.87% (active) | 17% | -40% (active) | 14.5% | -8.59% (active) |
| CCOC(=O)c1[nH]c(-c2ccc(Cl)cc2)cc1-c1cccnc1 | 21.8% | 6.32% (active) | -1.8% (active) | 52.9% | 20.8% | 14% | 27.1% | 38.8% | 48.5% | 47.8% | 39.5% | 24.3% | 43.6% | 21% | 35.7% | 28.3% | -9.26% (active) | 9.2% (active) | 11.7% |
| CCN(CC)CCN1C(=O)c2c(c3c4ccccc4[nH]c3c3[nH]c4ccccc4c23)C1=O | 59.4% | 46.5% | 80% | 80.3% | 87.9% | 82.5% | 94.3% | 87.2% | 82.3% | 96.3% | 101% | 80.3% | 79.1% | 71.3% | 62% | 87.9% | 67.7% | 78.8% | 34.8% |
| O=C(Nc1ccc(-n2ccc3c(NC(=O)c4ccccc4)ncnc32)cc1)Nc1cccc(Cl)c1Cl | 9.38% (active) | -40.2% (active) | 3.19% (active) | -3.36% (active) | -80% (active) | -57.5% (active) | 14.9% | 33.4% | -23.9% (active) | -24.2% (active) | -39.1% (active) | -5.65% (active) | -31.9% (active) | -80.4% (active) | -20.4% (active) | -26% (active) | 12% | 16.5% | 25.5% |
| O=S(=O)(CCN1CCOCC1)Nc1cncc(-c2ccc3ncnc(Nc4ccc(F)c(Cl)c4)c3c2)c1 | 84.6% | 73.6% | 56.3% | 61% | 68.9% | 53.2% | 95.4% | 77.5% | 56.6% | 81.7% | 81.5% | 44.7% | 66.7% | 51.9% | 45.2% | 72.3% | 73.1% | 57.1% | 71.7% |
| O=[N+]([O-])c1cccc(C(c2ccccc2)c2ccccc2)c1 | 95.3% | 79.8% | 86.4% | 97.3% | 90.9% | 70.4% | 101% | 86.7% | 87.3% | 107% | 97.8% | 79.1% | 98% | 75.7% | 85.9% | 56.8% | 91% | 87.2% | 83.3% |
| O=C1C(Cl)=C(Nc2ccccc2)C(=O)C(Cl)=C1Nc1ccccc1 | 109% | 112% | 113% | 129% | 104% | 109% | 112% | 111% | 96.9% | 119% | 113% | 114% | 109% | 94.2% | 109% | 106% | 78.6% | 103% | 114% |
